The results in this text go back to the emibetuzumab library of Makowski et al. (2022).

This is one part of the list. How many sequences the whole screen found active is unknown.

B1: VH:VL chains; a variant is named by its letters at X, in order (parent)
chain 1: QVQLVQSGAEVKKPGASVKVSCKASGYTFTDYXMHWVRQAPGQGLEWMGXVNPNXXXTTYNQKFEGRVTMTTDTSTSTAYMELRSLRSDDTAVYYCARXNXLDXWGQGTTVTVSS
chain 2: DIQMTQSPSSLSASVGDRVTITCSVSSSVSSIYLHWYQQKPGKAPKLLIYSTSNLASGVPSRFSGSGSGTDFTLTISSLQPEDFATYYCQVYSGYPLTFGGGTKVEIK

In the test the parent is B1. The test can be described thus: yeast display scFab, FACS + sequencing. The conditions noted are these: with MET. An outline of the steps:
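Antigen binding was called positive for sequences present in both antigen-positive samples and negative for those present only in the input. These calls came from deep sequencing, in two replicates, of round-3 sorted and input populations from a heavy-chain CDR mutant scFab yeast surface library. The library was first enriched twice magnetically on HGFR-Fc-coated Protein A beads and then by FACS, gating the top 50% antigen-positive cells after 3 h labelling at room temperature with 1 nM HGFR-Fc plus anti-Myc in PBSB with 1% milk.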
As for VKGASDWA, the antigen binding call is given as “no binding”.
On to VTTKSDSA, for which the antigen binding call is given as “no binding”.
Take VTTKSDGA: the antigen binding call was “no binding”.
In the case of YTARGSAA, the antigen binding call is listed as “binds”.
Take YREKGAAA: the antigen binding call is “binds”.
On to YRARGSAA, for which the antigen binding call is “binds”.
For the variant YRARGSLA, the antigen binding call is recorded as “binds”.
For the variant DTRGADAV, the antigen binding call is listed as “no binding”.
For DEGAGDGF, the antigen binding call is on record as “no binding”.
For the variant YRARSSLA, the antigen binding call was “binds”.
In the case of YKTRGSAA, the antigen binding call is recorded as “binds”.
For YKTRGFGA, the antigen binding call is reported as “no binding”.
In the case of FAARAFGV, the antigen binding call is “no binding”.
For the variant SEEASDGA, the antigen binding call is listed as “no binding”.
As for YRAGGVVA, the entry is “binds”; as for YRAGGSVA, “binds”.
With YRAGGFVA, the antigen binding call was “binds”.
Regarding YREGGFVA, the antigen binding call is reported as “no binding”.
Turning to YRAGGYVA, the antigen binding call was “binds”.
Regarding YRKGGFVA, the antigen binding call was “no binding”.
Consider DTGTGSSA, for which the antigen binding call is “no binding”.
For STTKSDGV, the antigen binding call is listed as “no binding”.
As for VAGTGDWA, the entry is “no binding”.
For YKGKGALD, the antigen binding call is “binds”.
Regarding FKGKGAGD, the antigen binding call is given as “binds”.
Turning to YKKGGSLD, the antigen binding call was “binds”.
YKGGGALD: the antigen binding call is on record as “binds”.
Consider YKEEDSLD, for which the antigen binding call is listed as “no binding”.
As for FKGKGVGD, the antigen binding call is on record as “no binding”.
In the case of YKGAGALD, the antigen binding call is “no binding”.
Take DTTGSASD: the antigen binding call is “no binding”.
As to VAGGDDWV, the antigen binding call is reported as “no binding”.
Turning to FKGKGALD, the antigen binding call is listed as “binds”.
As for YKGKGSLD, the entry is “binds”; as for FKGRGALA, “binds”; as for VRAGADAV, “no binding”.
As for SEARSSAD, the antigen binding call was “no binding”.
Take DAGEASAV: the antigen binding call is listed as “no binding”.
Turning to VRAGADSV, the antigen binding call was “no binding”.
As to YRGAASAV, the antigen binding call is “binds”.
As for YRAGSSAD, the antigen binding call is “binds”.
In the case of YAGEASAV, the antigen binding call is on record as “no binding”.
On to YAEESSAD, for which the antigen binding call was “no binding”.
Consider YRAGASAV, for which the antigen binding call was “binds”.
Turning to YRARSSAD, the antigen binding call is recorded as “binds”.
In the case of DAGTAFSS, the antigen binding call is listed as “no binding”.
For the variant VEREADWF, the antigen binding call is reported as “no binding”.
Take YRAKGSAD: the antigen binding call is on record as “binds”.
As for FREKDSAD, the entry is “no binding”; as for YREKDSAD, “binds”.
On to YAEKDAGD, for which the antigen binding call was “no binding”.
Regarding YRAGASAD, the antigen binding call is on record as “binds”.
On to YRARGSAD, for which the antigen binding call is reported as “binds”.
Take DTEEGDVA: the antigen binding call is “no binding”.
With DAKEGDAD, the antigen binding call is given as “no binding”.
Regarding DTGEADAS, the antigen binding call is “no binding”.
Turning to VKGEAAWD, the antigen binding call was “no binding”.
Regarding VAGKGVLD, the antigen binding call was “no binding”.
Consider VRGKGAWD, for which the antigen binding call is listed as “binds”.
VRGKGAAD: the antigen binding call was “binds”.
For VEGKGAGD, the antigen binding call is given as “no binding”.
As for VKGKGAWD, the entry is “binds”; as for VAGKGAGD, “no binding”.
VRGKGAVD: the antigen binding call was “binds”.
YEKETVVA: the antigen binding call is “no binding”.
YKGKGAWD: the antigen binding call is “binds”.
As to YKGKSAWD, the antigen binding call is “no binding”.
Turning to YRARSASV, the antigen binding call is “binds”.
As for YRARSAGV, the entry is “binds”.
Consider SEARSAGV, for which the antigen binding call is on record as “no binding”.
Take YRARSSGV: the antigen binding call is “binds”.
As to DRAGDAGV, the antigen binding call is given as “no binding”.
In the case of SEARSSGV, the antigen binding call was “no binding”.
With STEGDAGA, the antigen binding call is “no binding”.
Take DATRGAGY: the antigen binding call is given as “no binding”.
As for ARKGSSGD, the entry is “no binding”; as for YRKGDSLD, “binds”.
As for YRKGSSGD, the entry is “binds”; as for VEKGGSGD, “no binding”.
With YRKGDSGD, the antigen binding call is on record as “binds”.
With VRKGSSGD, the antigen binding call was “binds”.
VTGTGAAV: the antigen binding call is reported as “no binding”.
Take YRKGDAGD: the antigen binding call is “binds”.
As for FRGRGYAV, the entry is “binds”; as for FRGRGYVA, “binds”.
As for FAAGSYAV, the antigen binding call is given as “no binding”.
With FRGRGYWV, the antigen binding call is given as “binds”.
For the variant FRGRGYVV, the antigen binding call is “binds”.
As for VTGEDAVV, the entry is “no binding”; as for SEEGTAGA, “no binding”; as for FAGGGDWV, “no binding”.
For the variant VRATGYWA, the antigen binding call is recorded as “no binding”.
Consider DRGRGDWV, for which the antigen binding call is given as “no binding”.
As for YGGTSYSV, the entry is “no binding”; as for YRGRGYWV, “binds”; as for SRGRGYSV, “no binding”.
With YRGRGYSV, the antigen binding call is on record as “binds”.
For the variant FRGRGDWV, the antigen binding call was “binds”.
For YRGRGYWA, the antigen binding call is “binds”.
As to AKERGDGV, the antigen binding call is on record as “no binding”.
As for VETEGDAV, the entry is “no binding”.
With YRGRGVWV, the antigen binding call was “binds”.
Take FKGRGVWV: the antigen binding call is listed as “no binding”.
Consider YGGRGDWV, for which the antigen binding call was “no binding”.
On to ARGRGAWV, for which the antigen binding call was “no binding”.
Take FRGRGAWV: the antigen binding call is recorded as “binds”.
Regarding FKGRGAWV, the antigen binding call is “binds”.
As to VTGGGDGA, the antigen binding call is “no binding”.
As for VEGGGDAA, the entry is “no binding”; as for YEGGADVA, “no binding”; as for YRGRGSAF, “binds”.
Turning to YRGGGSAA, the antigen binding call is recorded as “binds”.
DAGGAAVA: the antigen binding call is “no binding”.
YRGGASAA: the antigen binding call was “binds”.
As for VEGGGSSA, the entry is “no binding”; as for YRGGAAAA, “binds”; as for DAGGAAAA, “no binding”.
For VRGGGSAA, the antigen binding call is “binds”.
As for DTKAASSA, the entry is “no binding”; as for SEGGSAAY, “no binding”; as for DEGGTDGV, “no binding”.
In the case of VREGSSAA, the antigen binding call was “no binding”.
Regarding DEGGTAAA, the antigen binding call is on record as “no binding”.
As for YEERTAAA, the entry is “no binding”.
For VRGRSSAA, the antigen binding call is reported as “binds”.
As for YRGGTAAA, the entry is “binds”; as for YRGRTAAA, “binds”.
With YRGRGYGS, the antigen binding call is reported as “binds”.
In the case of YRAGGYGF, the antigen binding call was “binds”.
As for YRGRGYVS, the antigen binding call is listed as “binds”.
With YRTRDVGF, the antigen binding call is reported as “no binding”.
With YRAGGVGF, the antigen binding call is listed as “binds”.
Take DKTGDDVF: the antigen binding call was “no binding”.
Consider SEKKDYSA, for which the antigen binding call was “no binding”.
As for DGGGGYWF, the entry is “no binding”.
On to YRGGGYGF, for which the antigen binding call is “no binding”.
Regarding YRGRGYGF, the antigen binding call is “binds”.
YRGRGYGA: the antigen binding call is “binds”.
As for YRGGGDGF, the antigen binding call is listed as “binds”.
As to YEGGGYSF, the antigen binding call is given as “no binding”.
Regarding DRGGGDGV, the antigen binding call is given as “no binding”.
Turning to YTGGDDGF, the antigen binding call is reported as “no binding”.
Regarding SETGADVA, the antigen binding call is on record as “no binding”.
Consider FTGRGAGV, for which the antigen binding call is on record as “no binding”.
As to YTGRGSGV, the antigen binding call is “binds”.
As for DTGRGSGV, the entry is “no binding”; as for YTGRGSLD, “binds”; as for YTGTSSLD, “no binding”.
As for VTGTGSLD, the antigen binding call was “no binding”.
As for DRAGDDSA, the antigen binding call is “no binding”.
As to YRARSASA, the antigen binding call is given as “binds”.
As for YRAGGASA, the antigen binding call was “binds”.
As for YRARGASA, the antigen binding call was “binds”.
Take YRAGGDSA: the antigen binding call was “binds”.
In the case of VEGTGVGD, the antigen binding call is recorded as “no binding”.
Turning to DAGKGAVY, the antigen binding call is on record as “no binding”.
Turning to STTGGDGV, the antigen binding call is “no binding”.
As to FAKTDAGF chain 1 G108D, the antigen binding call was “no binding”.
With SGRGNAGD, the antigen binding call was “no binding”.
On to YATKGFGD, for which the antigen binding call was “no binding”.
YRAKGAAD: the antigen binding call is given as “binds”.
As for FRTKGAAD, the entry is “binds”; as for FTAGGAAD, “no binding”; as for YRTKGAAD, “binds”.
As for FKGEGAAD, the entry is “no binding”; as for FRGEGAAD, “binds”.
As for ATGGGYVA, the entry is “no binding”.
With YRRGAAGD, the antigen binding call was “binds”.
As to YKRGSAGD, the antigen binding call is “binds”.
For the variant YKRAAYGD, the antigen binding call is reported as “no binding”.
YKRGAAGD: the antigen binding call is reported as “binds”.
As to YTRGAASD, the antigen binding call is given as “no binding”.
As for FEKGSDVA, the entry is “no binding”.
As for VETEGDVY, the antigen binding call was “no binding”.
Take FTGEDDVY: the antigen binding call is given as “no binding”.
As for YKGKGSVS, the entry is “binds”.
As for YKGKGYVD, the antigen binding call is listed as “no binding”.
DAGGGSSS: the antigen binding call is on record as “no binding”.
VEGGTAGS: the antigen binding call is reported as “no binding”.
As for DEGGGAGS, the antigen binding call is “no binding”.
As for DKEGGSSS, the entry is “no binding”; as for YKGKGAGS, “binds”; as for YKGRSSSS, “binds”.
For the variant YKGGGAGS, the antigen binding call was “binds”.
For the variant YEKEDYLA chain 1 G108D, the antigen binding call is given as “no binding”.
As for FAKEGDGD, the entry is “no binding”; as for YKGKGSSS, “binds”; as for YARGGAGA, “no binding”.
In the case of YKRGGAGS, the antigen binding call is on record as “binds”.
For YTGTGSGA, the antigen binding call is recorded as “no binding”.
As for YKGKGSGA, the entry is “binds”; as for VKAGGDGS, “no binding”.
As to YKGKGSGS, the antigen binding call is given as “binds”.
Turning to DTAESDLD, the antigen binding call is reported as “no binding”.
On to SEARSSWV, for which the antigen binding call is reported as “no binding”.
Regarding YKGRAAGS, the antigen binding call was “binds”.
In the case of AKGRAAAS chain 1 D103N, the antigen binding call was “no binding”.
For YKGKGAWS, the antigen binding call is “binds”.
As for VKGRADGS, the entry is “no binding”; as for DKEGGDAV, “no binding”.
Turning to FEKEGDAA, the antigen binding call is recorded as “no binding”.
Regarding YRARGFGV, the antigen binding call is given as “binds”.
On to YRARGSGV, for which the antigen binding call is “binds”.
As for YTARDVGV, the antigen binding call was “no binding”.
As for YTERGFGV, the entry is “no binding”.
For the variant YRARGVGV, the antigen binding call is recorded as “binds”.
As for YRARGYGV, the entry is “binds”.
As for YRARGAGV, the entry is “binds”; as for YRARGAWV, “binds”.
For the variant YAAGGDGV, the antigen binding call was “no binding”.
As for YRAETDGV, the entry is “no binding”; as for YRARSAWV, “binds”; as for YRARGDGV, “binds”.
As for SEEGTAGD, the antigen binding call is reported as “no binding”.
